Laboratory results taken from PubChem BioAssay AID623996 (NMMLSC, 2012).
Entries with a potency or affinity are not part of this list. Active and inactive are the calls of the source.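 Rule for the calls: active = fitted concentration giving half the maximal Nile Red retention below 100 µM; inactive = the rest.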

These compounds were tested against Multidrug resistance protein CDR1 (Candida albicans) (UniProt P43071) (assay: Candida albicans Cdr1 pump inhibition curves – singleplex, Cherry Pick2 set, dose response (AID 623996)). Conditions: S. cerevisiae AD/CaCDR1, Nile Red efflux inhibition, flow cytometry; series mostly up to 100 µM.
Sequence of Multidrug resistance protein CDR1 (Candida albicans) (P43071 whole entry, looked up): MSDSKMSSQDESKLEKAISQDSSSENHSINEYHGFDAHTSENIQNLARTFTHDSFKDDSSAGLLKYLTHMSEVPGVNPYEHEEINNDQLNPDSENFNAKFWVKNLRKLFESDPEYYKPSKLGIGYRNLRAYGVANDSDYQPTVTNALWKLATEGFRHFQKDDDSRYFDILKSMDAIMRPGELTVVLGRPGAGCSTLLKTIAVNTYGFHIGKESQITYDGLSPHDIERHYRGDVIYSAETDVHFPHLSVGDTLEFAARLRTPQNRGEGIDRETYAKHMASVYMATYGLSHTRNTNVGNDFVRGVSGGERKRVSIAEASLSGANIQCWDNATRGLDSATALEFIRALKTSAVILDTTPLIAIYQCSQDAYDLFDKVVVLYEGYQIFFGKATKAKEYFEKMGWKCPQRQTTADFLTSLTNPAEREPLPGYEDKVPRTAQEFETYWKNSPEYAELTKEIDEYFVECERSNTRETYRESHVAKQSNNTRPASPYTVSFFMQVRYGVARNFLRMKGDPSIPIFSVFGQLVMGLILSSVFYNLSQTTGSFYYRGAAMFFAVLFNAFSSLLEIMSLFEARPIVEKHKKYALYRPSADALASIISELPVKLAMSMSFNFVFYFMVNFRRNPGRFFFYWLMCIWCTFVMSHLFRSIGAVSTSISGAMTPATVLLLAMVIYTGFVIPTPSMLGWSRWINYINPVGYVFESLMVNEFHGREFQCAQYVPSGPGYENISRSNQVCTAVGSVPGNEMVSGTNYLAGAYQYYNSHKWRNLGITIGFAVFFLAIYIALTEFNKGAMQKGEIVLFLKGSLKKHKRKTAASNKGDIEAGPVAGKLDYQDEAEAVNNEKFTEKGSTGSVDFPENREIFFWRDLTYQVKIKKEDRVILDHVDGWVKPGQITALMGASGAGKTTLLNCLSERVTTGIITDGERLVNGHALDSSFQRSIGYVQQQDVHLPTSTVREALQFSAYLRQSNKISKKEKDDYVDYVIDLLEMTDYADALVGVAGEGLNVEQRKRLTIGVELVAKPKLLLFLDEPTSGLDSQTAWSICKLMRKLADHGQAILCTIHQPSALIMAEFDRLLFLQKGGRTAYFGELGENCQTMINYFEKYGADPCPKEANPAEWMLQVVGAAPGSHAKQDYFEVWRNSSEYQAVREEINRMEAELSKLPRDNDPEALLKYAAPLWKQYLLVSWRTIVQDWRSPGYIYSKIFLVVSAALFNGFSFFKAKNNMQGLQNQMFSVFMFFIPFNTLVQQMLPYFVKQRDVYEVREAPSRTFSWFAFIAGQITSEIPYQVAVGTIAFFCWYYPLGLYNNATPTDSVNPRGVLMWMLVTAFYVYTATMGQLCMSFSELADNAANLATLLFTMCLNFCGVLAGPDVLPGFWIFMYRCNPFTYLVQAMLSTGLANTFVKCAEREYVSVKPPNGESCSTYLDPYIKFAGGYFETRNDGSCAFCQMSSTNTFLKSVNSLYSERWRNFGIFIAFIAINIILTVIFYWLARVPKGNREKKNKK

outcome, inactive:
C[C@@]12C(=O)Nc3cc(F)c(F)cc3C(=O)N1[C@H]1c3cc(Cl)ccc3OC[C@@H]1[C@@H]2c1ccccc1
NS(=O)(=O)c1ccc(N2N=C(c3ccccc3)CC2c2ccc(Br)cc2)cc1 (stereo not given)
NC1=NC[C@H](Cc2ccc(O)cc2)N1CCc1cc(C(F)(F)F)cc(C(F)(F)F)c1
COc1ccc(CNC(=O)C(C#N)c2nc3ccccc3nc2N2CCN(C)CC2)cc1 (stereo not given)
Cc1cccc2sc(N(CCCN(C)C)C(=O)c3ccc(Cl)s3)nc12
Cc1ccc(O)c(C(=O)c2cnc3c(c2)CN(C)C(=O)N3)c1
CCCCNC(=O)C1CCC(CNc2nc(=S)[nH]c3ccccc23)CC1 (stereo not given)
NC1=NC[C@H](Cc2ccc(O)cc2)N1CCCCC1CCCCC1
O=C(C1CCCN(c2ncnc3c2nc2n3CCCCC2)C1)N1CCN(c2ccccc2)CC1 (stereo not given)
COc1ccc(C2CC(c3ccccc3C(F)(F)F)=NN2c2ccc(S(N)(=O)=O)cc2)cc1 (stereo not given)
Cc1ccc2sc(N(CCCN(C)C)C(=O)c3ccc(Br)s3)nc2c1C
COc1ccc(C(=O)OCCc2ccc(O)cc2)cc1
O=C(Nc1ccccc1)C1=C[C@H](c2ccccc2)C[C@H](OCCCCO)O1
O=C(NCCc1ccc(Cl)cc1)C1CCC(CNc2nc(=S)[nH]c3ccccc23)CC1 (stereo not given)
CC(C)C(=O)N1CCC2(CC1)Oc1ccc(Cl)cc1C(=O)C21CC(c2ccc(Cl)cc2)=NO1 (stereo not given)
O=C(C[n+]1cc(-c2ccccc2)n2c1CCC2)N1c2ccccc2Sc2ccccc21
Cc1ccc(CN2C(=O)C(CC(C)C)Nc3ncnc(N4CCN(c5ccccc5)CC4)c32)cc1 (stereo not given)
CCc1ccc(C2=NN(c3ccc(S(N)(=O)=O)cc3)C(c3ccc(F)cc3)C2)cc1 (stereo not given)
CCCCCCCCCC[N+](C)(C)CC/C=C1/c2ccccc2Sc2ccc(Cl)cc21
COc1ccc(C2CC(c3cccc(OC)c3)=NN2c2ccc(S(N)(=O)=O)cc2)cc1 (stereo not given)
Cc1ccc(CNC(=O)C2CCC(CNc3nc(=S)[nH]c4ccccc34)CC2)cc1 (stereo not given)
CC(C)C(=O)N1CCC2(CC1)Oc1ccc(F)cc1C(=O)C21CC(c2ccc(Cl)cc2)=NO1 (stereo not given)
COc1ccc(CN2C(=O)C(C)Nc3ncnc(N4CCN(c5ccccc5)CC4)c32)cc1 (stereo not given)
NS(=O)(=O)c1ccc(N2N=C(c3ccccc3)CC2c2ccc(F)cc2)cc1 (stereo not given)
NS(=O)(=O)c1ccc(N2N=C(c3ccccc3)CC2c2cccc(Br)c2)cc1 (stereo not given)
CCC(=O)N1CCN(c2ccc(Cl)cc2NC(=O)c2ccc3c(c2)OCCO3)CC1
COc1cccc(N2CCN(C(=O)C3CCCN(c4ncnc5c4nc4n5CCCCC4)C3)CC2)c1 (stereo not given)
CCOc1cccc2sc(NC(=O)c3ccc(Br)s3)nc12
CN1Cc2cc(C(=O)c3ccccc3O)cnc2NC1=O
O=C(Nc1ccccc1)C1=C[C@@H](c2ccc(Br)cc2)C[C@@H](OCCCCO)O1
